The text below walks through data of the supplement of paper PMC9262897, “Low-cost anti-mycobacterial drug discovery using engineered E. coli” (Nature Communications, 2022).

Molecules are shown by their SMILES. Structures can show the parent of a compound that is named as a salt. ± gives the standard deviation of the averaged measurements.

In this experiment the test system is E. coli TESEC Mtb Alr. In words: growth (OD600 after 10 h); higher = more growth (less inhibition). As to conditions: arabinose 100000 nM; compound 0.1 mM; raw OD600 reference: median of DMSO wells 0.201, cell-free background 0.041. The method, then:
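TESEC Mtb Alr E. coli, or the Alr+ wild-type control, in 384-well plates with Prestwick library compounds at 0.1 mM and 1% DMSO, across arabinose induction levels of 1E3 to 1E7 nM. Growth is read as OD600 after 10 h at 37 °C in triplicate biological replicates.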
`CC(=O)Oc1cccc2c1C(=O)c1c(OC(C)=O)cc(C(=O)O)cc1C2=O` [Diacerein] had a growth of 0.0638 ± 0.0022.

Turning to `COc1ccc(-c2cc(=S)ss2)cc1` [Anethole-trithione], the growth was found to be 0.18 ± 0.0053.

For `O=C(O)Cc1ccccc1Nc1c(Cl)cccc1Cl` [Diclofenac sodium], the growth was found to be 0.149 ± 0.006.

Consider `CCN1CCC[C@H]1CNC(=O)c1c(O)c(Cl)cc(Cl)c1OC` [Raclopride], for which the growth is 0.14 ± 0.014.

In turn, `COc1ccc(C[C@@H]2c3cc(OC)c(OC)cc3CC[N@+]2(C)CCC(=O)OCCCCCOC(=O)CC[N@@+]2(C)CCc3cc(OC)c(OC)cc3[C@H]2Cc2ccc(OC)c(OC)c2)cc1OC` [Cisatracurium besylate] showed a growth of 0.166 ± 0.0072.

`CN(C)CCOC(=O)C(c1ccccc1)C1(O)CCCC1` (centres undefined) [Cyclopentolate hydrochloride]: the growth came out at 0.183 ± 0.014.

Compound `CCCCOc1ccc(C(=O)CCN2CCCCC2)cc1` [Dyclonine hydrochloride] yielded a growth of 0.183 ± 0.0081.

Compound `CC[C@H]1OC(=O)[C@H](C)[C@@H](O[C@H]2C[C@@](C)(OC)[C@@H](O)[C@H](C)O2)[C@H](C)[C@@H](O[C@@H]2O[C@H](C)C[C@H](N(C)C)[C@H]2O)[C@](C)(O)C[C@@H](C)/C(=N\OCOCCOC)[C@H](C)[C@@H](O)[C@]1(C)O` [Roxithromycin] gave a growth of 0.0421 ± 0.0001.

In turn, `CCOC(=O)O[C@]1(C(=O)OCCl)CC[C@H]2[C@@H]3CCC4=CC(=O)C=C[C@]4(C)[C@H]3[C@@H](O)C[C@@]21C` [Loteprednol etabonate] registered a growth of 0.196 ± 0.028.

In turn, `c1ccc2c(CC3=NCCN3)cccc2c1` [Naphazoline hydrochloride] had a growth of 0.191 ± 0.019.

Turning to `O=C(N/N=C/c1ccc([N+](=O)[O-])o1)c1ccc(O)cc1` [Nifuroxazide], the growth came to 0.164 ± 0.022.

As to `COCCOC(=O)C1=C(C)NC(C)=C(C(=O)OC/C=C/c2ccccc2)C1c1cccc([N+](=O)[O-])c1` (centres undefined) [Cilnidipine], the growth worked out at 0.195 ± 0.022.

Regarding `CCN(CC)CCOC(=O)c1ccc(N)cc1` [Procaine hydrochloride], the growth came out at 0.2 ± 0.034.

Turning to `COc1cccc(N(C)C(=S)Oc2ccc3c(c2)CCCC3)n1` [Liranaftate], the growth came to 0.167 ± 0.0063.

As to `CC(C)(Sc1cc(C(C)(C)C)c(O)c(C(C)(C)C)c1)Sc1cc(C(C)(C)C)c(O)c(C(C)(C)C)c1` [Probucol], the growth is 0.236 ± 0.028.

In turn, `C[C@@H]1[C@H](O)[C@@H](C)/C=C/C=C/C=C/C=C/C=C/C=C/C=C/[C@H](O[C@@H]2O[C@H](C)[C@@H](O)[C@H](N)[C@@H]2O)C[C@@H]2O[C@](O)(C[C@@H](O)C[C@@H](O)[C@H](O)CC[C@@H](O)C[C@@H](O)CC(=O)O[C@H]1C)C[C@H](O)[C@H]2C(=O)O` [Amphotericin B] had a growth of 0.345 ± 0.0081.

Compound `C[C@@H](O)[C@H]1C(=O)N2C(C(=O)O)=C(S[C@@H]3CN[C@H](C(=O)N(C)C)C3)[C@H](C)[C@H]12` [Meropenem] showed a growth of 0.0523 ± 0.0007.

As to `CC1CCc2cc(F)cc3c(=O)c(C(=O)O)cn1c23` (centres undefined) [Flumequine], the growth came to 0.0452 ± 0.0012.

`O=C1CC2(CCCC2)CC(=O)N1CCCCN1CCN(c2ncccn2)CC1` [Buspirone hydrochloride] registered a growth of 0.184 ± 0.028.

In the case of `CC[C@]12CCCN3CCc4c(n(c5ccccc45)[C@@](O)(C(=O)OC)C1)[C@@H]32` [Vincamine], the growth stood at 0.193 ± 0.023.

On to `N#CC(c1ccc(Cl)cc1)c1c(Cl)cc(-n2ncc(=O)[nH]c2=O)cc1Cl` (centres undefined) [Diclazuril], for which the growth turned out to be 0.0425 ± 0.0014.

Compound `CCOC(=O)[C@H](CCc1ccccc1)N[C@H]1CCc2ccccc2N(CC(=O)O)C1=O` [Benazepril HCl] came in with a growth of 0.253 ± 0.023.

`C[C@H](CCC(=O)O)[C@H]1CC[C@H]2[C@@H]3[C@H](O)C[C@@H]4C[C@H](O)CC[C@]4(C)[C@H]3CC[C@]12C` [Chenodiol] displayed a growth of 0.278 ± 0.021.

With `CC(=O)CC(c1ccccc1)c1c(O)c2ccccc2oc1=O` (centres undefined) [Warfarin], the growth was determined as 0.139 ± 0.0062.

With `O=C1CN(/N=C/c2ccc(-c3ccc([N+](=O)[O-])cc3)o2)C(=O)N1` [Dantrolene sodium salt], the growth came out at 0.143 ± 0.007.

Consider `Nc1nc2c(ncn2COC(CO)CO)c(=O)[nH]1` [Ganciclovir], for which the growth was determined as 0.202 ± 0.023.

Regarding `Cc1ccc(C(=O)c2cc(O)c(O)c([N+](=O)[O-])c2)cc1` [Tolcapone], the growth came out at 0.0445 ± 0.00061.

In turn, `Fc1ccc([C@@H]2CCNC[C@H]2COc2ccc3c(c2)OCO3)cc1` [Paroxetine Hydrochloride] had a growth of 0.129 ± 0.0033.

Consider `COc1ccc(CN2CCN(C(c3ccc(F)cc3)c3ccc(F)cc3)CC2)c(OC)c1OC` [Lomerizine hydrochloride], for which the growth amounted to 0.137 ± 0.0039.

Turning to `C[C@@H]1C[C@H]2[C@@H]3CCC4=CC(=O)C=C[C@]4(C)[C@@]3(Cl)[C@@H](O)C[C@]2(C)[C@@]1(OC(=O)c1ccco1)C(=O)CCl` [Mometasone furoate], the growth is 0.161 ± 0.0059.

As for `Cc1cccc(Nc2ccncc2S(=O)(=O)NC(=O)NC(C)C)c1` [Torsemide], the growth was found to be 0.168 ± 0.012.

In turn, `COc1nc(C)nc(Cl)c1NC1=NCCN1` [Moxonidine] came in with a growth of 0.18 ± 0.013.

In the case of `NC(=O)c1cccnc1` [Nicotinamide], the growth is 0.263 ± 0.014.

In the case of `NCCCC(O)(P(=O)(O)O)P(=O)(O)O` [Alendronate sodium], the growth came to 0.24 ± 0.033.

The compound `NNC(=O)c1ccncc1` [Isoniazid] came in with a growth of 0.239 ± 0.052.

Take `CC(C)OC(=O)C(C)(C)Oc1ccc(C(=O)c2ccc(Cl)cc2)cc1` [Fenofibrate]: the growth worked out at 0.143 ± 0.0063.

`CCC[C@@H]1C[C@@H](C(=O)N[C@@H]([C@H]2O[C@H](SC)[C@H](O)[C@@H](O)[C@H]2O)[C@@H](C)O)N(C)C1` [Lincomycin hydrochloride]: the growth came out at 0.113 ± 0.0046.

Compound `CS(=O)(=O)OCCCCOS(C)(=O)=O` [Busulfan] came in with a growth of 0.233 ± 0.026.

Take `CC[C@H]1OC(=O)C[C@@H](O)[C@H](C)[C@@H](O[C@@H]2O[C@H](C)[C@@H](O[C@H]3C[C@@](C)(O)[C@@H](O)[C@H](C)O3)[C@H](N(C)C)[C@H]2O)[C@@H](CC=O)C[C@@H](C)C(=O)/C=C/C(C)=C/[C@@H]1CO[C@@H]1O[C@H](C)[C@@H](O)[C@@H](OC)[C@H]1OC` [Tylosin]: the growth came out at 0.0503 ± 0.0012.
